Rows were chosen to be rich in hits. Some 10% of all compounds tested hit in one or more screens of this group.
HPGD inh – blocks human HPGD enzyme activity. purified HPGD, NADH fluorescence kinetic, PGE2 substrate. actives 4.3% (n = 150,000). P15428. Potency, µM, for the others: at the top dose activity change, negative = inhibition, usual class: inhibitors; also: potency is read from the fitted curve at half-maximal effect
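20 nM HPGD preincubated 15 min at room temperature with compound in 50 mM Tris-HCl pH 8, 0.01% Tween 20. Started with 1 mM NAD+ and 30 uM prostaglandin E2; NADH fluorescence (360/450 nm) read 5 times over 30-s intervals, last minus first.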
ALDH1A1 block – ALDH1A1 (human) enzyme inhibition. Potency, µM (titrated, usually from 75.3 µM), for inactives: at the highest dose activity, negative = inhibition, hits mostly inhibitors. actives 7.3% (n = 220,000). P00352. Purified ALDH1A1, NADH fluorescence, propionaldehyde substrate. AID 1030;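 also: potency is read from the fitted curve at half-maximal effect; plate controls were no enzyme wells and a reference inhibitor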
Target sequence (P00352 whole entry, looked up): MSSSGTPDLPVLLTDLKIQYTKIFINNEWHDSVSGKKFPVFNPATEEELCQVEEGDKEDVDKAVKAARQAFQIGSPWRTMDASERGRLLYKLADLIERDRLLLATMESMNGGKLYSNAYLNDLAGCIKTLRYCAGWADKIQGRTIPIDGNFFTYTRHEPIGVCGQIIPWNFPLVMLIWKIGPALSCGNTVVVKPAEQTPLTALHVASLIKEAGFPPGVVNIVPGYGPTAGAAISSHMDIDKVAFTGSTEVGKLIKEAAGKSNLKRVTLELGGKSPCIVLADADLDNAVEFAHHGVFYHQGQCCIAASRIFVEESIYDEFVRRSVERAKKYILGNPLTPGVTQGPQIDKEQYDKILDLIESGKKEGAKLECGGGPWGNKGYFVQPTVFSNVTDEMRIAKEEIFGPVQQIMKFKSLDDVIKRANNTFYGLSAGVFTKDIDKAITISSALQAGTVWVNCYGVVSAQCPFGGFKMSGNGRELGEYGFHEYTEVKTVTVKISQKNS
KinaseGlo FLuc – counter-screen: inhibitors of Kinase-Glo firefly luciferase; Kinase-Glo luciferase, ATP luminescence, 8 min; Potency, µM (highest dose often 38.3 µM), without a hit: top-dose activity change, negative = inhibition, usual class: inhibitors; actives 0.28% (n = 200,000); AID 1379; active = well fitted inhibition curve with a large enough effect; inconclusive = small, poorly fitted or top-dose-only effect; also: potency is read from the fitted curve at half-maximal effect; nearly all actives have a fitted effect of over 60% in size
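Inhibition of Kinase-Glo luciferase light generation was assessed at 10 uM ATP in pH 7.2 imidazole buffer, with luminescence measured after eight minutes at ambient temperature.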
LMNA splice mod – changes lamin A minigene splicing in HeLa cells. actives 0.01% (n = 200,000). HeLa LMNA splicing GFP/RFP minigene ratio, 48 h. Potency, µM (top dose mostly 46.1 µM), for the others: at the top dose ratio change, negative = inhibition, actives largely listed as inhibitors; active = well fitted inhibition curve with a large enough effect in the signal ratio, with a control signal flat, not every such curve was filed as active; inconclusive = small, poorly fitted or top-dose-only effect, or effect the other way, or a change in a side signal; the % refers to the signal ratio; also: potency is read from the fitted curve at half-maximal effect
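S3 HeLa cells stably expressing lamin A-EGFP splicing minigene plus DsRed2, 600 cells/well, 48 h compound exposure at 37C. Laser-scanning cytometry; analysed as GFP (500-530 nm)/RFP (575-640 nm) total intensity ratio; 0.5% DMSO vehicle.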
IMPase inh – IMPase inhibition in cells | P97697 | CHO-M1 cells, IP1 accumulation, HTRF TR-FRET ratio | inhibition (IP1 accumulation), % at 46.1 µM | 120,000 tested, under 10 active | AID 901; active = well fitted curve in the direction sought with a large enough effect in the signal ratio, not every such curve was filed as active; inconclusive = small, poorly fitted or top-dose-only effect, or a change in a side signal; inactive = no such curve, though single readings can be large or run the other way; the % refers to the signal ratio;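 also: cells stimulated with carbachol in lithium chloride buffer; plate controls were DMSO basal wells for no effect and reference inhibitor wells for full effect; higher means more IMPase inhibition seen as more IP1 and lower FRET ratio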
Target sequence (P97697 whole entry, looked up): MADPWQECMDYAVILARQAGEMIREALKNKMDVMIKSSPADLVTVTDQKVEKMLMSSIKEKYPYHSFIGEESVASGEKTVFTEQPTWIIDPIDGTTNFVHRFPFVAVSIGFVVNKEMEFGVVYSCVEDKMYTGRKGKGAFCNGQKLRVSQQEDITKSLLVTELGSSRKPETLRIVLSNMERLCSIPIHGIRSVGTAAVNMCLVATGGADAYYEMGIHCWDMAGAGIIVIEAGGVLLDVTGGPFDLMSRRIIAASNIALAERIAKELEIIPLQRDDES
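In this qHTS, compounds (final up to 46 uM) act on CHO-M1 cells that are then activated through the M1 receptor with carbachol, in pH 7.4 buffer containing 50 mM LiCl, for 30 min. IP1 accumulation is quantified by the IP-One immunoassay.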
PNC inhibitor – inhibitors of perinucleolar compartment assembly; activity change (PNC), negative = inhibition, % at 10 µM; PC3M PTB-GFP, PNC prevalence imaging, 16 h; active compounds read low; actives 3.1% (n = 140,000); AID 2417;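 active = readout at or below -70, meaning at least 70% loss of cells showing the perinucleolar compartment, a nuclear body marking cancer cells; inconclusive = readout between -30 and a set limit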;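 also: plate controls were DMSO wells for no effect and camptothecin positive control wells for full effect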
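Read-out is percentage of cells bearing a perinucleolar compartment, from automated 20x imaging of fixed, Hoechst-stained PC3M PTB-GFP cells. Cells were seeded 4 h, then exposed 16 h to compound (23 nl of library stock) in duplicate plates.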
Starred values were filed as active, the others as inactive; ? = inconclusive; nt = no result shown; [ ] = remark or other dose. Unless noted, calls follow the shape of the dose curve; as a rule, active = well fitted inhibition curve with a large enough effect (not every such curve was filed as active); inconclusive = small, poorly fitted or top-dose-only effect, or another doubt; inactive = no such curve, though single readings can be large or run the other way. Unless noted, % is scaled to controls: 0 for no effect and ±100 for the full control effect.

SMILES	HPGD inh	ALDH1A1 block	KinaseGlo FLuc	LMNA splice mod	IMPase inh	PNC inhibitor
COc1ccccc1OCCOCCOc1ccc(C)cc1[N+](=O)[O-]	-9%	?	0%	-4%	nt	-22
CC1=C(C(=O)NCc2ccccc2F)C2(CCCCC2)OC1=O	nt	nt	nt	8%[46 µM]	nt	nt
Clc1ccc(-c2nnc(-c3ccccc3)o2)c(Cl)c1	?	32µM*	?	11%	1	40
COC(=O)C/C=C\[C@H](C)[C@H](CO)NS(=O)(=O)c1ccc(C)cc1	nt	0%[13.5 µM]	nt	nt	nt	nt
COC(=O)c1c(NC(=O)C(C)(C)C)sc2c1C(C(=O)OC)CC2 (stereo not given)	?	?	-4%	7%	10	-8
CC1(C)CC(=O)C(C=NCCN2CCN(C(=O)C34CC5CC(CC(C5)C3)C4)CC2)=C(O)C1	-15%	7.9µM*	-4%	3%	2	-25
COc1cc(C(=O)OCCNC(=O)c2ccncc2)cc(OC)c1OC	-9%	7%	-1%	-11%	5	-111*
COc1ccc(N2CC(C(=O)NCc3cccnc3)CC2=O)cc1 (stereo not given)	-10%	-4%	1%	19%	-4	-98*
COC(=O)C1=C(C(C)=O)C(c2ccc(C(=O)OC)cc2)n2nnnc2N1 (stereo not given)	-11%	-12%	4%	-11%	-11	?
COc1ccccc1-n1cnnc1SCC(=O)c1c[nH]c2ccccc12	-14%	10µM*	0%	-10%	nt	7
CN(C)S(=O)(=O)c1cccc(NC(=O)c2cc3ccccc3o2)c1	-10%	?	-2%	?	3	?
COc1ccc(C2C(C(=O)N3CCOCC3)c3ccccc3C(=O)N2c2ccc(OC)cc2)cc1 (stereo not given)	-10%	14µM*	-2%	7%	4	42
O=C(NCc1ccco1)c1ccc(Br)s1	16µM*	?	-5%	6%	-1	-15
CCCc1cc(=O)[nH]c(SCC(=O)N(C)CC(=O)Nc2ccc(C)cc2)n1	1%	-5%	-1%	1%	7	-115*
CSc1ccc2c(c1)N(CCCN(C)C)c1ccccc1S2	-4%	19%[13.5 µM]	-2%[7.66 µM]	nt	nt	nt
Cc1c(NC(=O)C(C)OC(=O)c2sc3ccccc3c2Cl)c(=O)n(-c2ccccc2)n1C (stereo not given)	-9%	-4%	-3%	0%	nt	-116*
COc1ccccc1Nc1n[nH]c(=S)s1	nt	3.5µM*	-2%	5%[46 µM]	nt	nt
C=CCNc1ncnc2sc(SC)nc12	nt	9%	nt	nt	nt	nt
Cc1ccc(NC(=O)c2c(NC(=O)c3ccco3)sc3c2CCC(C(C)(C)C)C3)c(C)c1 (stereo not given)	nt	nt	nt	nt	-3	nt
CCn1c(C(=O)N2CCC(C(=O)NCCCSC3CCCCC3)CC2)cc2sccc21	-15%	3.2µM*	6%	-17%	18	-18
O=C(NCc1cccc(F)c1)C1CCN(S(=O)(=O)Cc2ccccc2)CC1	-3%	5%	1%	4%	-5	-25
C=CCn1c(SCC(=O)N2CCN(c3ccccc3)CC2)nnc1-c1ccco1	-5%	-8%	-1%	-10%	4	?
O=C(O)CCC(=O)N1CCN(c2cccc(Cl)c2)CC1	-6%	28µM*	3%	12%	-2	0
c1ccc(-c2nc(-c3ccco3)cs2)nc1	-10%	?	-11%	27%	-2	-100*
O=C(NC(=S)Nc1ccccc1)c1csnn1	-29%	7.9µM*	0%	9%	-2	?
SMILES	HPGD inh	ALDH1A1 block	KinaseGlo FLuc	LMNA splice mod	IMPase inh	PNC inhibitor
CCOC(=O)c1c(C)c(C(=O)NCC2CCCO2)c(C)n1CC (stereo not given)	22µM*	?	-2%	20%	3	?
Cc1nc(NCc2ccccc2)c2nc(-c3ccccc3)n(CCN3CCOCC3)c2n1	?	?	-4%	nt	nt	nt
Cc1oc2ncn(CC(C)C)c(=O)c2c1C(=O)N(Cc1ccccc1)C(C)C	nt	nt	nt	-7%[46 µM]	nt	nt
COc1ccc(C(O)(CCc2ccccc2)CCN2CCCCC2)cc1 (stereo not given)	nt	2.2µM*	1%	nt	nt	nt
Cc1ccc(S(=O)(=O)/N=C2/C=C(Sc3ncn[nH]3)C(=O)c3ccccc32)cc1	0.89µM*	13µM*	-1%	?	nt	-22
COc1ccc(NC(=O)/C(=C\c2ccc3c(c2)OCO3)NC(C)=O)cc1	-17%	-4%	-1%	-13%	-5	16
COc1ccccc1N/C=C1/Sc2cc(Cl)ccc2NC1=O	nt	?	3%	-15%[46 µM]	nt	nt
O=C(CSc1nnc(-c2ccc(O)cc2)n1Cc1ccco1)c1cccs1	?	14µM*	-3%	-8%	0	-24
CN=c1scc(-c2ccccc2F)n1/N=C/c1ccc[nH]1	nt	-1%	11µM*	10%[46 µM]	nt	nt
Cc1oc(-c2ccc(Cl)cc2)nc1Cn1c(=O)cc(-c2ccccc2)c2c(C)nn(C)c21	nt	nt	nt	-3%[46 µM]	nt	nt
CCCn1c2c(c(O)c(C(=O)Nc3ncccc3O)c1=O)CCCC2	nt	5.6µM*	nt	?	-2	?
Oc1ccccc1NCC(O)Cn1ccc2ccccc21 (stereo not given)	nt	14µM*	nt	10%	7	10
Cc1cc2cc3c(cc2nc1SCc1ccccn1)OCCO3	-10%	-5%	-3%	-16%	nt	?
Cc1cccc(-c2cc3c(nn2)-c2ccccc2C3=O)c1	-13%	?	?	1%	20	12
O=c1cc(-c2ccc(O)c(-c3c(O)cc(O)c4c(=O)cc(-c5ccc(O)cc5)oc34)c2)oc2cc(O)cc(O)c12	14µM*	?	-2%	-2%	nt	-21
C[N+]1([C@H](CO)Cc2c[nH]c3ccccc23)Cc2ccccc2C1	-9%	1%[13.5 µM]	-1%[7.66 µM]	nt	nt	nt
Cn1cc(SCC(=O)N2CCCc3ccccc32)c2ccccc21	-14%	10µM*	0%	-24%	12	-10
O=C(CSc1nnc(-c2cccnc2)n1Cc1ccco1)c1ccccc1	16µM*	?	-6%	15%	5	16
O=S(=O)(O)c1ccc2c(N=Nc3c(O)ccc4ccccc34)cccc2c1	-4%	-11%[13.5 µM]	-7%[7.66 µM]	nt	nt	nt
CCOC(=O)C(Cc1c[nH]c2ccccc12)NC(=O)COc1ccc(Cl)c(C)c1 (stereo not given)	nt	nt	nt	nt	-2	nt
Cc1cccc(C)c1-n1nnnc1-c1cnccc1C(F)(F)F	nt	20µM*	nt	nt	nt	nt
Cc1noc(C)c1CSc1nc2ccccc2n1CCc1ccccc1	-28%	28µM*	-2%	-7%	3	-1
CCOc1ccc(N/C=C/C(=O)c2ccccc2)c([N+](=O)[O-])c1	-17%	100%	11µM*	-6%	1	16
O=C(O)[C@H]1CN[C@H](C(=O)O)C1	-5%	-6%	2%	nt	6	nt
